Shown are actives, neighbours in structure and some others; about 0.47% of the full set was active somewhere.
CCT modulator = cytosolic chaperonin activity modulation; purified chaperonin ATPase assay, HTRF ADP detection, 30 min; activity change, % (no concentration beside the values), hits read low; 0.3% of 360,000 active; AID 651819; in the data active = activity change below about -30%; note: % is set by controls: 0 for no effect and ±100 for the full control effect
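TRiC (40 or 20 nM final, by batch activity) in 30 mM Tris pH 7.4, 100 mM KCl, 5 mM MgCl2, 1 mM DTT was treated with compound at 76 uM single dose, then 10 uM ATP, 30 min at 37 °C. ADP was read by HTRF Transcreener.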
Anesthetic bind = binds horse apoferritin like a general anesthetic; P02791; apoferritin/1-aminoanthracene competitive binding, fluorescence; Potency, µM (doses to about 77.5 µM), for the others: top-dose activity change, negative = displacement, most hits filed as inhibitors; 0.074% of 350,000 active; AID 485281; note: potency is the fitted concentration of half-maximal effect; % is set by controls: 0 for no effect and ±100 for the full control effect; nearly all actives have a fitted effect of over 20% in size
Target sequence (P02791 2-175 limits assumed): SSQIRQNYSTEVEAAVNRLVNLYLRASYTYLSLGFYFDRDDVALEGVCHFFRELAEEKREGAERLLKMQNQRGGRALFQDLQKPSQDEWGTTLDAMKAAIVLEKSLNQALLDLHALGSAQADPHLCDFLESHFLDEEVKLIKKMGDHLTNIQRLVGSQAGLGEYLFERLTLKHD
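10 uM apoferritin + 50% sat. 1-AMA, PBS; cpd 10 min RT; Ex380/Em535 endpoint; normalized to free probe vs complex; 4-param Hill fit; propofol titration as pos. ctrl.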
A-T KAP1 phos = potential ataxia-telangiectasia treatments restoring KAP-1 phosphorylation | 0.19% of 320,000 active | F2112 A-T fibroblasts, KAP-1 phosphorylation AlphaLISA; neocarzinostatin DNA damage 30 min before lysis | Potency, µM (titrated, usually from 57.5 µM), without a hit: at the highest dose activation, actives largely listed as activators; note: potency is the fitted concentration of half-maximal effect; % of control where 0% means no effect; nearly all actives have a fitted effect of over 45% in size
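ATM-like activity read as KAP-1 phosphorylation via AlphaLISA donor/acceptor antibody pairs after lysis and 6 hr at 25C. Cells were ATM-null patient fibroblasts (F2112, hTERT), dosed 60 min, then exposed to the DSB inducer NCS for 30 min.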
MmCpn inh = M. maripaludis TRiC chaperonin inhibition; purified Mm-Cpn ATPase, ADP Transcreener TR-FRET; Potency, µM (doses to about 76.9 µM), for inactives: at the highest dose activity, negative = inhibition, usual class: inhibitors; 0.031% of 330,000 active; AID 504842; note: potency is the fitted concentration of half-maximal effect; % is set by controls: 0 for no effect and ±100 for the full control effect; nearly all actives have a fitted effect of over 80% in size
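ATP (10 uM final) was added to archaeal chaperonin (25 nM final) after 10 min exposure to test compound at 37°C; after 30 min further incubation, ADP was detected by competitive TR-FRET.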
Numbers without * were called inactive; ? = inconclusive; nt = no result given; [ ] = dose if it differs, or a comment. Unless noted, calls come from the whole dose curve; as a rule, active = well fitted curve in the direction sought with a large enough effect; inconclusive = small, poorly fitted or top-dose-only effect, or another doubt; inactive = no such curve, though single readings can be large; an effect the other way counts as inactive or inconclusive.

SMILES | CCT modulator | Anesthetic bind | A-T KAP1 phos | MmCpn inh
COc1ccc(Cl)cc1S(=O)(=O)NC(C)C(=O)NCc1ccncc1 (stereo unspecified) | -66* | 5% | 2% | 0%
CCCC[C@]12Cc3cc(OC)c(OC)cc3C(O1)C1=C(O2)C(=O)c2ccccc2C1=O | nt | ? | -8%[11.5 µM] | -1%[15.4 µM]
CCOC(=O)c1c(NC(=O)c2cc(=O)c3cc(Cl)ccc3o2)sc(C)c1C | nt | 1% | nt | nt
O=C(O)COc1ccccc1C(Nc1cccnc1)c1cc(Cl)c2cccnc2c1O (stereo unspecified) | -2 | 28µM* | -2% | 3%
Cc1nc(NCCc2ccc(O)cc2)c2nnn(Cc3ccccc3)c2n1 | 1 | 16µM* | -3% | -3%
NC(=O)[C@H]1CC2(CC(c3cccc(NC(=O)COc4ccc(Cl)cc4)c3)=NO2)CN1C(=O)CC(c1ccccc1)c1ccccc1 (stereo partly specified) | 0 | 7% | -13% | -4%
C/C=C\C1=C(CO)C(=O)[C@@H]2OC2C1=O (stereo partly specified) | nt | 4%[15.3 µM] | nt | nt
S=c1[nH]nc(C2CCCCC2)n1/N=C/c1ccc(Cl)cc1 | 2 | -2% | -1% | 4%
Cc1ccc(Cl)cc1N1CCN(C(=O)Cn2nc(C)n3c(cc4sccc43)c2=O)CC1 | nt | 5% | nt | nt
CCOc1ccc(CCNC(=O)c2c(C)oc3ncnc(N4CCOCC4)c23)cc1 | nt | -12% | nt | nt
COc1ccc(CN2CCN(c3ncnc4scc(-c5ccc(F)cc5)c34)CC2)cc1 | 0 | -19% | 14µM* | 0%
O=C(C1CCC(Cn2c(=O)c3sccc3n(Cc3cccc(F)c3)c2=O)CC1)N1CCCCC1 (stereo unspecified) | nt | 50% | nt | nt
COc1ccccc1-c1sc2cc3c(cc2c1-c1ccc2c(c1)OCO2)OCO3 | 0 | nt | 6% | 18µM*
CC(C)Oc1ccc(CNC(=O)c2ccc(CS(=O)c3cccc(Cl)c3)o2)cc1 (stereo unspecified) | nt | -9% | nt | nt
COc1ccc(OCc2nnc3n2N=C(c2ccc(C)cc2)CS3)cc1 | -1 | 11µM* | 9% | -2%
O=C(NCCCN1CCOCC1)C(=O)NCC1OCCN1S(=O)(=O)c1ccc(Br)cc1 (stereo unspecified) | -1 | -7% | -7% | 2%
CC(C)(C)c1ccc(NC(=O)COc2ccc(-n3ccnc3)cc2)cc1 | -1 | 28µM* | -2% | 1%
Cn1nc(C(=O)OCc2ccc(F)cc2)c2ccccc2c1=O | -37* | -4% | 3% | 0%
COC(=O)c1ccc(NC(=S)N2CCN(C(=O)c3ccco3)CC2)cc1 | -40* | -10% | 2% | -3%
Cc1ccc(F)cc1NCC(=O)Nc1ccc(Cl)cc1F | -47* | 2% | -3% | 1%
Cc1ccc(S(=O)(=O)c2c(N)n(Cc3ccco3)c3nc4ccccc4nc23)cc1 | -1 | 103% | 32µM* | ?
COc1ccc(/C=C/c2ccncc2)cc1 | -52* | -10% | 6% | 0%
CCC(=O)N1CCc2cc(S(=O)(=O)NC(Cc3ccccc3)C(=O)Nc3ccc(C)cc3)ccc21 (stereo unspecified) | nt | -8% | nt | nt
COc1ccc(CCCc2nnc(SCC(=O)Nc3ccc(Cl)cc3)o2)cc1 | nt | -4% | nt | nt
CNC(=O)c1cnn(-c2nc(-c3ccc(OC)cc3)cs2)c1C(F)(F)F | 1 | -4% | -2% | ?
SMILES | CCT modulator | Anesthetic bind | A-T KAP1 phos | MmCpn inh
CC(C)CCn1c(=O)c2sccc2n2c(CCCC(=O)Nc3ccc(C(C)C)cc3)nnc12 | nt | -12% | nt | nt
c1ccc(-c2nc(NCc3cccs3)c3ccccc3n2)cc1 | -48* | -11% | 10% | 0%
O=C(CN1C(=O)C2C3C=CC(C3)C2C1=O)NCc1ccccc1 (stereo unspecified) | -3 | -7% | 0% | -2%
Cc1nnc(Sc2cc(NCCO)c([N+](=O)[O-])c3nonc23)s1 | -58* | -15% | -4% | 0%
Cc1cc2oc(=O)cc(Cn3ncc(Cl)c(Cl)c3=O)c2cc1Cl | -48* | -8% | -8% | -2%
Cc1ccc(C2CC(c3cccs3)=NN2C(=O)CSc2nc(=O)n3ccc(C)cc3n2)cc1 (stereo unspecified) | nt | nt | 12% | ?
O=C(OCC(=O)N(Cc1ccccc1)Cc1ccccc1)c1ccccc1NCCO | 2 | nt | 22µM* | -4%
Cc1cc(Sc2nnc(N)s2)c2ccccc2n1 | -1 | 12% | 40µM* | -6%
CC1CCN(Cc2cc(=O)oc3ccc(C(C)C)cc23)CC1 | -2 | -8% | 35% | 1%
Cc1ccccc1N1C(=O)c2ccccc2C1O (stereo unspecified) | 2 | 1% | 40µM* | ?
COc1cc(CCC(=O)NCc2ccc(F)cc2)cc(OC)c1OC | -1 | -8% | 5% | 0%
O=C(Cn1cnc2ccccc2c1=O)OCC(=O)c1ccc2c(c1)OCCO2 | -1 | 16µM* | 6% | -3%
O=C(Nc1ccc(OC(F)(F)F)cc1)NC1COc2ccccc2C1 (stereo unspecified) | nt | 17% | nt | nt
Cc1ccc(CNC(=O)c2cc3c(=O)n(C)c4ccccc4c3n2C)cc1 | -32* | 1% | 5% | 0%
CS(=O)(=O)N1CCN(c2ccccc2NC(=O)Cc2ccc(Cl)cc2)CC1 | -32* | -6% | 0% | 0%
O=C(NCCc1csc(-c2cccnc2)n1)c1c(F)cccc1F | -2 | -3% | 40µM* | 0%
CCOc1ccccc1CNC(=O)CCn1c(=O)c2cccn2c2ccc(F)cc21 | nt | -3% | nt | nt
CCOC(=O)N1CCc2c(sc3c2c(=O)n(-c2ccccc2)c(=O)n3CC(=O)Nc2ccc(OC)cc2OC)C1 | nt | -4% | nt | nt
O=c1cc(-c2ccccc2)n2c(SCc3ccc([N+](=O)[O-])cc3)nnc2[nH]1 | nt | 5% | nt | nt
CCOc1ccccc1CNC(=O)c1ccc(NC(=O)N2CCSc3ncccc32)cc1 | nt | -11% | nt | nt
Cc1cc(C)c(NC(=O)CSCc2c(C)noc2C)c(C)c1 | -1 | nt | 7% | 1%
O=C(CSc1nnc2ccc(-c3ccccn3)nn12)Nc1cccc(F)c1 | -45* | nt | nt | nt
